Laboratory results from PubChem BioAssay AID1851 (National Center for Advancing Translational Sciences (NCATS), 2009).
About 5,800 (36%) of roughly 16,000 compounds were called active. Inconclusive results (about 23%) are left out. Some of the results follow. A number with no mark means an inactive call. Calls come from the whole dose curve; as a rule, active = well fitted curve in the direction sought with a large enough effect; inconclusive = small, poorly fitted or top-dose-only effect, or effect the other way; inactive = no such curve, though single readings can be large or run the other way.
% is set by controls: 0 for no effect and ±100 for the full control effect.

What follows are molecules tested against Cytochrome P450 2C19 (Homo sapiens) (UniProt P33261) (assay: Cytochrome panel assay with activity outcomes). Conditions: recombinant CYP, pro-luciferin dealkylation, luminescence, p450-cyp2c19; series mostly up to 57.1 µM.
Sequence of Cytochrome P450 2C19 (Homo sapiens) (P33261 whole entry, looked up): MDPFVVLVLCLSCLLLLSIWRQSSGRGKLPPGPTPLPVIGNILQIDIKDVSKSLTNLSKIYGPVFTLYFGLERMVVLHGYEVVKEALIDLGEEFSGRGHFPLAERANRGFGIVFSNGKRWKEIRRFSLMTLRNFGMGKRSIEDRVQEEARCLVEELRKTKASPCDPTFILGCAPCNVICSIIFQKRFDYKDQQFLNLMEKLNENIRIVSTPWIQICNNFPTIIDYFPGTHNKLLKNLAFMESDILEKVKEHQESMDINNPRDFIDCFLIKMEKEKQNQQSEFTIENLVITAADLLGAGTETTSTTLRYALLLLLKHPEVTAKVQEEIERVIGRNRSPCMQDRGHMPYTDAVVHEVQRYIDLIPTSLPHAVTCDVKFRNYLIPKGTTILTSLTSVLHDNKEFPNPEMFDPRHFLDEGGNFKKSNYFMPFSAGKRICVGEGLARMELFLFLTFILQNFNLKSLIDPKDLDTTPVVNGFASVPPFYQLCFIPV
Molecule Oc1ccc(CNCc2ccccc2)c2cccnc12 has an activity, negative = inhibition of -5.63% [at 11.4 µM]. In the case of O=C(O)/C(=C\c1ccncc1)c1cccc2ccccc12, the AC50 is reported as 2510 nM (active). With CS(=O)(=O)Nc1cccc(-c2cncnc2-n2ccnc2)c1 the AC50 was “inactive”. For CCOC(=O)CCc1c(C)nc2ncnn2c1C, the AC50 was “inactive”. c1ccc2sc(SCSc3nc4ccccc4s3)nc2c1 was tested, and the AC50 was 1260 nM (active). With CC(C)N(CCNC(=O)C1CCC(=O)N1Cc1ccc(F)cc1)Cc1ccccc1 (centres undefined) the AC50 was 2820 nM (active). For CC(C)(C)c1ccc(OC(=O)Nc2ccc(O)c(C(=O)O)c2)cc1, the activity, negative = inhibition was 41.8% [at 11.4 µM]. O=C(O)/C=C\C(=O)Nc1ccc2c(c1)C(=O)c1cc(F)ccc1-2 gave an activity, negative = inhibition of 28.8% [at 11.4 µM]. For Cn1c(CN2CCCCC2)nc2cc(NC(=O)c3ccc(Cl)cc3)ccc21, the AC50 was 28200 nM (active). CCCCN(C(=S)Nc1ccccc1)C1CCS(=O)(=O)C1 (centres undefined) was tested, and the AC50 was “inactive”. CC(C)n1cc(/C=C2/SC(=O)N(CC(=O)Nc3ccc4c(c3)OCO4)C2=O)c2ccccc21 was tested, and the AC50 was 5010 nM (active). CC(C)CN1CCC2(CC1)CCN(C(=O)c1ccncc1)CC2 was tested, and the AC50 was “inactive”. In the case of O=S(=O)(c1ccccc1)N1CCC2(CCN(c3ncccn3)CC2)CC1, the AC50 is reported as “inactive”. With Cc1cccc(OC2(c3ccccc3)OC(=O)c3ccccc32)c1C (centres undefined) the AC50 was 2510 nM (active). For CCCCCCCCCCCCCCC[C@H](O)[C@H](N)CO, the AC50 was “inactive”. In the case of O=C(c1cnccn1)N1CCC2(CC1)CN(c1cccc(-c3ccccc3)c1)C2, the AC50 is reported as “inactive”. COC(=O)[C@H](CCSC)NC(=O)C/C=C\[C@@H](C)CO gave an activity, negative = inhibition of 35.2% [at 11.4 µM]. For Cc1ccc(C)c(Nc2nc3nonc3nc2N2CCOCC2)c1, the AC50 was 25100 nM (active). With COc1cccc(-c2cc(C(=O)N/N=C/c3ccc(OC)c(COC(C)=O)c3)c3ccccc3n2)c1 the AC50 was 2510 nM (active). CN(CCCNC(=O)C1CCC(=O)N1Cc1ccccc1Cl)c1ccccc1 (centres undefined) was tested, and the AC50 was 10000 nM (active). CN(C)/N=N\c1nc[nH]c1C(N)=O was tested, and the AC50 was “inactive”. With Cc1ccc(S(=O)(=O)c2cc3ccccc3oc2=Nc2ccc3c(c2)OCO3)cc1 the AC50 was 4470 nM (active). O=C(CCN1C(=O)S/C(=C\c2ccccc2)C1=O)Nc1ccc(S(=O)(=O)Nc2nccs2)cc1 was tested, and the AC50 was 5010 nM (active). For O=C(CC1(O)CCCCC1)OC1CCCC1, the AC50 was 1580 nM (active). In the case of O=C(Nc1ccc(Br)cc1)C1CCC(=O)N1Cc1ccccc1Cl (centres undefined), the AC50 is reported as 631 nM (active). In the case of CCC(C#CCN1CCCCC1)(CC)OCCC#N, the AC50 is reported as 14100 nM (active). In the case of CN(Cc1ccccc1)S(=O)(=O)c1ccc(OCC(=O)N2CCOCC2)cc1, the AC50 is reported as “inactive”. CC(=O)Nc1ccc2c(c1)C(=Nc1ccc(C(=O)O)cc1)c1ccccc1-2 showed an activity, negative = inhibition of 24.2% [at 11.4 µM]. In the case of OCCCN=C1CCCCC1, the activity, negative = inhibition is reported as 31.2% [at 11.4 µM]. In the case of CCC(Sc1nc2cc3c(cc2c(=O)n1Cc1ccco1)OCO3)C(=O)Nc1cccc(OC)c1 (centres undefined), the AC50 is reported as 7080 nM (active). With COc1ccc(O[C@H]2C=C[C@@H](c3ccccc3)O[C@H]2COC(=O)CC/C(C)=N\O[C@@H](C)c2cc(-c3c(C)cc(C)cc3C)no2)cc1 the AC50 was 100 nM (active). For N[C@@H](Cc1ccccc1)C(=O)O, the activity, negative = inhibition was 8.56% [at 11.4 µM]. With C=CC[C@@H]1C=C[C@H](O/N=C(\C)CCN2CCc3nc(-c4ccccc4)c(-c4ccccc4)cc3C2)[C@H](CO)O1 the activity, negative = inhibition was -25.6% [at 11.4 µM]. For CN(Cc1ccco1)C(=O)C1CCC(=O)N1Cc1ccc(F)cc1 (centres undefined), the AC50 was 17800 nM (active). In the case of C=C1c2cccc(O)c2C(O)=C2C(=O)[C@@]3(O)C(O)=C(C(N)=O)C(=O)[C@@H](N(C)C)[C@@H]3[C@@H](O)[C@H]12, the AC50 is reported as “inactive”. Work on O=C1[C@H]2[C@H]3[C@H](O)[C@H](O)C/C(=N/OC[C@@H](O)COCc4ccco4)[C@@H]3CC[C@@H]2C(=O)N1C1CCCCC1 yielded an activity, negative = inhibition of 9.78% [at 11.4 µM]. In the case of O=C1C2=C(NC(=S)NC2c2ccc(Cl)cc2)NC(c2ccc(Cl)cc2)N1c1ccc(Cl)cc1 (centres undefined), the AC50 is reported as 2240 nM (active). In the case of Cc1ccccc1C(=O)N1CCN(c2ccc([N+](=O)[O-])c(N3CCOCC3)c2)CC1, the AC50 is reported as 15800 nM (active). For NC[C@@H]1O[C@H](c2ccccc2)Cc2c1ccc(O)c2O, the AC50 was 1000 nM (active). Molecule ON(CCc1ccccn1)Cc1ccccc1 has an activity, negative = inhibition of -32.5% [at 11.4 µM]. For Cc1ccccc1NC(=O)c1cnc(Nc2nc3ccccc3s2)nc1C, the AC50 was “inactive”. In the case of COC(=O)c1ccc(N2CCN(CC(=O)c3ccc(-c4ccccc4)cc3)CC2)c([N+](=O)[O-])c1, the AC50 is reported as 5010 nM (active). With COc1ccccc1-c1nc(NCCN2CCOCC2)c2ccccc2n1 the AC50 was “inactive”. In the case of c1cncc(CNc2cc(-c3ccoc3)ncn2)c1, the AC50 is reported as “inactive”. With O=C(Nc1cccn(Cc2ccc(F)cc2)c1=O)NC1CCCCC1 the AC50 was 10000 nM (active). For O=C(O)CC[C@]1(C(=O)O)CCC(=O)c2ccccc21, the activity, negative = inhibition was 22.5% [at 11.4 µM]. In the case of O=C(c1cnccn1)N1CCC[C@@]2(CCN(Cc3cc(C(F)(F)F)cc(C(F)(F)F)c3)C2)C1, the AC50 is reported as “inactive”. For COCCNc1ncncc1-c1c(C)noc1C, the AC50 was “inactive”. With CC[C@@H]1OC(=O)[C@H](C)[C@H](O[C@@H]2C[C@](C)(OC)[C@H](O)[C@H](C)O2)[C@H](C)[C@H](O[C@@H]2O[C@@H](C)C[C@@H](N(C)C)[C@@H]2O)[C@](C)(O)C[C@H](C)C(=NOCOCCOC)[C@H](C)[C@H](O)[C@]1(C)O the AC50 was “inactive”. With O=S(=O)(c1ccccc1)c1cnc(-c2cccnc2)nc1-c1ccc(Cl)cc1Cl the AC50 was 5010 nM (active). For O=C(O)Cc1c(O)ccc2ccccc12, the activity, negative = inhibition was 33.5% [at 11.4 µM]. CCn1c(C)cc(/C=C2\SC(=O)N(CC(=O)Nc3ccc(C)c(C)c3)C2=O)c1C was tested, and the AC50 was 1120 nM (active). With CC(C)NC(=O)N1CC2(CCN(C(=O)c3ccco3)CC2)C1 the AC50 was “inactive”. COc1cccc(-c2[nH]nc3c2C(c2ccsc2)C(C#N)=C(N)O3)c1 (centres undefined) was tested, and the AC50 was 447 nM (active). With CCOC(=O)COc1ccc(/C=C/[N+](=O)[O-])c(OCC(=O)OCC)c1 the AC50 was 6310 nM (active). NCCCc1c(-c2ccccc2)nc(N)[nH]c1=O was tested, and the activity, negative = inhibition was -12.9% [at 11.4 µM]. For O=C(c1cnccn1)N1CCC2(CC1)CCN(C(c1ccccc1)c1ccccc1)CC2, the AC50 was “inactive”. O=C(Nc1ccc(-c2nc3ccccc3o2)cc1)c1ccc(N2CCOCC2)c([N+](=O)[O-])c1 was tested, and the AC50 was 5010 nM (active). For COc1cc(/C=N/NC(N)=O)c(Br)cc1OCC(=O)Nc1ccccc1C, the AC50 was 11200 nM (active). With CCCCc1ccc2nc(NC(=O)OC)[nH]c2c1 the AC50 was “inactive”. In the case of CCC(C(=O)c1ccccc1)N(C(=O)c1ccccc1Cl)N1C(=O)C2C3C=CC(C3)C2C1=O (centres undefined), the AC50 is reported as 3550 nM (active). For CON(C)C(=O)c1nnc2c(n1)[nH]c1ccccc12, the activity, negative = inhibition was -38.3% [at 11.4 µM]. For Cn1cc(/C=C2/SC(=O)N(CC(=O)Nc3ccc4c(c3)OCO4)C2=O)c2ccccc21, the AC50 was 794 nM (active). N#C/C(=C\NC(=S)c1ccncc1)c1nc2ccccc2s1 gave an activity, negative = inhibition of -29.2% [at 11.4 µM]. For CN1CCC[C@@H](CC2c3ccccc3Sc3ccccc32)C1, the AC50 was “inactive”. O=C(O)[C@@H]1[C@@H](C(=O)O)[C@]23C[C@@]2(C(=O)O)[C@]2(C(=O)O)CCC3=C3CCCC312 showed an activity, negative = inhibition of 37.4% [at 11.4 µM]. For Cc1ccc(SCc2[nH]nc3c2C(C(C)C)C(C#N)=C(N)O3)cc1 (centres undefined), the AC50 was 3160 nM (active). With CCCCNS(=O)(=O)c1ccc(OC)c(Cl)c1Cl the AC50 was 794 nM (active). In the case of COc1ccc(O[C@H]2C=C[C@@H](c3ccccc3)O[C@H]2CO/N=C\C[C@@H]2C=C[C@H](OC(C)=O)[C@H](COC(C)=O)O2)cc1, the AC50 is reported as 794 nM (active). O=C1C=CC(=Nc2cccc3c(N=C4C=CC(=O)O4)cccc23)O1 gave an activity, negative = inhibition of -74.7% [at 11.4 µM]. c1nc(NC2CCNCC2)c2cc(-c3ccc4c(c3)OCO4)ccc2n1 was tested, and the AC50 was “inactive”. With O=C(Oc1ccccc1)N1CCC2(CC1)CN(c1ncccn1)C2 the AC50 was “inactive”. In the case of Oc1ccccc1C(Sc1nc2ccccc2s1)Sc1nc2ccccc2s1, the AC50 is reported as 3160 nM (active). With COc1ccc(C2=Nc3cccc4cccc(c34)N2)cc1 the AC50 was “inactive”. With CCOC(=O)c1sc(N(Cc2ccccc2)C(=O)CN2C(=O)CN(C)C2=O)nc1C the AC50 was 15800 nM (active). With COc1ccc(/C(O)=C2\C(=O)C(=O)N(c3cc(C)on3)C2c2ccc(OC)c(OC)c2)cc1OC (centres undefined) the AC50 was “inactive”. In the case of CCOc1ccc(C(CC(=O)O)NC(=O)COc2ccccc2)cc1 (centres undefined), the AC50 is reported as “inactive”. O=C(O)CN(CCN(CC(=O)O)CC(=O)O)CC(=O)O.[Cu] showed an activity, negative = inhibition of -41.9% [at 11.4 µM]. COc1ccc(OC)c(Nc2nc(-c3cccc([N+](=O)[O-])c3)nc3ccccc23)c1 was tested, and the AC50 was “inactive”. For COc1ccc(Nc2ncc(C(=O)N3CCN(c4ccc(F)cc4)CC3)c3ccccc23)cc1, the AC50 was 2240 nM (active). c1cc(NNc2cccc(-c3nn[nH]n3)c2)cc(-c2nn[nH]n2)c1 showed an activity, negative = inhibition of 14.6% [at 11.4 µM]. In the case of O=C(CSc1nnc(CNc2ccc(F)cc2)o1)N1c2ccccc2Sc2ccccc21, the AC50 is reported as 2820 nM (active). O=C(O)c1ccc(/C=N\N=C2c3ccccc3-c3ccccc32)cc1 was tested, and the activity, negative = inhibition was 19.5% [at 11.4 µM]. With Cc1c(/C=C2\SC(=O)N(CC(=O)Nc3ccc4c(c3)OCO4)C2=O)c2ccccc2n1C the AC50 was 2510 nM (active).
